Lassa entry inh – Lassa virus entry inhibition | Potency, µM (top dose mostly 37.9 µM), for the others: top-dose activity change, negative = inhibition, most hits filed as inhibitors | Lassa virus pseudotype entry inhibition, cell reporter | 300,000 tested, 1.2% active; calls by dose curve; tested in HEK293 cells; also: nearly all actives have a fitted effect of over 50% in size
MARV entry inh – Marburg virus entry inhibition. Potency, µM (top dose mostly 37.8 µM), without a hit: at the top dose activity change, negative = inhibition, most hits filed as inhibitors. Marburg virus pseudotyped entry inhibition, cell reporter. 300,000 tested, 1.8% active; calls by dose curve; tested in HEK293 cells
Sm TGR inh – S. mansoni TGR enzyme inhibition; Q962Y6; purified TGR, DTNB reduction, TNB absorbance 405 nm; Potency, µM (highest dose often 114 µM), for the others: top-dose activity change, negative = inhibition, actives largely listed as inhibitors; 360,000 tested, 3% active; AID 485364; active = well fitted inhibition curve with a large enough effect; inconclusive = small, poorly fitted or top-dose-only effect; inactive = no such curve, though single readings can be large or run the other way; also: nearly all actives have a fitted effect of over 60% in size
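Kinetic colorimetric format: TGR-catalysed, NADPH-driven DTNB reduction monitored via TNB absorbance. Enzyme dispensed at 20 nM; compound exposure 15 min at room temperature before reaction start.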
FMDV inh – blocks foot and mouth disease virus; FMDV antiviral cell-based qHTS; 410,000 tested, 1.2% active; Potency, µM (series often up to 57.9 µM), for inactives: at the highest dose activity change, negative = inhibition, actives largely listed as inhibitors; AID 1159524; calls by dose curve; tested in HEK293T cells; also: read-out not given here; nearly all actives have a fitted effect of over 45% in size
Vaccinia Venus – inhibitors of vaccinia virus (Venus reporter); Vaccinia virus Venus reporter expression, fluorescence; 330,000 tested, 0.46% active; Potency, µM (doses to about 36.5 µM), for the others: top-dose activity change, negative = inhibition, actives largely listed as inhibitors; calls by dose curve; tested in A549 cells; also: nearly all actives have a fitted effect of over 30% in size
Vaccinia mCherry – inhibitors of vaccinia virus infection (mCherry reporter signal); Potency, µM (series often up to 36.5 µM), without a hit: at the highest dose activity change, negative = inhibition, actives largely listed as inhibitors; Vaccinia virus mCherry reporter infection, fluorescence; 310,000 tested, 0.63% active; calls by dose curve; tested in A549 cells; also: nearly all actives have a fitted effect of over 35% in size
An asterisk follows results filed as active; i = inactive; u = inconclusive; x = no result shown; ! = a repeat was not active; [ ] = remark or other dose. Compounds with a hit are over-represented: about 5.4% of the library has one in this group of screens. % is scaled to controls: 0 for no effect and ±100 for the full control effect; potency is read from the fitted curve at half-maximal effect.

SMILES	Lassa entry inh	MARV entry inh	Sm TGR inh	FMDV inh	Vaccinia Venus	Vaccinia mCherry
O=C(Nc1ccc2nn(-c3ccc(F)cc3)nc2c1)c1cccc2c(Cl)cccc12	15.4%[46.1 µM]	-0.1%[46.1 µM]	47.5%	0.3%	-26.1%	-26.5%
CN(c1ccccc1)S(=O)(=O)c1cccc(NC(=O)c2cccc(C#N)c2)c1	x	x	-2.5%	25.1µM*	x	x
CCCN1C(=O)S/C(=C\c2ccc(N3CCOCC3)cc2C)C1=O	x	4.9%	2.3%	x	x	x
C=CCn1c(SCC(=O)N2CCCC2)nc2scc(-c3cccs3)c2c1=O	u	7.7%	3.7%	-26.2%	-12.3%	-9.6%
CCOC(=O)N1CCC(NC(=O)CS(=O)Cc2nc(-c3ccc(C)cc3)oc2C)CC1 (stereo unspecified)	x	x	44.7µM*	-5.6%	x	x
COC(=O)c1c(C)oc2ccc(N(C(=O)c3ccncc3)S(=O)(=O)c3ccc(C)cc3C)cc12	u	5.62µM*	-7.4%	u	u	-10.9%
COCc1c(C(=O)N2CCN(C(C)C)CC2)cnn1-c1nccc(-c2cc(C)sc2C)n1	x	x	x	-9.6%	-4.4%	-8.9%
COc1cc2nc(CN(CCO)C3CS(=O)(=O)CC3O)nc(N3CCCCC3)c2cc1OC (stereo unspecified)	x	x	x	-3.0%	-10.8%	-12.3%
Cc1c(C(=O)N(C)C)sc2nc(-c3ccccn3)[nH]c(=O)c12	19.3%	11.9%	0.0%	23.0%	-9.3%	x
CCCC1=C(C(=O)OCC)C(/C=C/c2ccccc2)n2ncnc2N1 (stereo unspecified)	-19.0%	9.2µM*	-24.4%	-27.0%	x	x
Cc1cc(C(=O)NCC2CCC3(CCN(Cc4cccc(F)c4F)CC3)O2)n(C)n1 (stereo unspecified)	x	x	x	-28.6%	-22.6%	-2.6%
Cc1ccc(NC2CC(=O)N(c3ccc(C)cc3)C2=O)cc1 (stereo unspecified)	0.0%	7.2%	-27.9%	39.3%	-17.7%	i
COc1ccc(C(C)=O)cc1COC(=O)CNC(=O)c1ccc(Cl)cc1	x	-2.1%	3.16µM*	9.6%	-3.3%	i
CCOC(=O)NC(C(Cl)(Cl)Cl)S(=O)(=O)c1ccccc1 (stereo unspecified)	u	u	25.1µM*	u	-5.5%	i
O=C(CNC(=O)c1ccccc1Br)N/N=C/c1ccco1	-0.5%	u	-8.6%	-10.0%	-3.0%	-12.8%
CC(C)CCNC(=O)c1cccc(S(=O)(=O)N2CCc3ccccc32)c1	3.98µM*	u	-4.0%	3.3%	-29.7%	u
CCCC1c2ccc(C)n2CCN1C(=O)Nc1ccccc1Cl (stereo unspecified)	18.6%	15.3%	35.5µM*	0.0%	-0.6%	x
CC(C)c1ccc2[nH]c(O)c(N=NC(=O)c3cccc(S(=O)(=O)N4CCCCC4)c3)c2c1	u	10µM*	-6.4%	u	-25.0%	u
COc1ccc(-c2nc(CN3CCN(C(=O)c4ccco4)CC3)c(C)o2)cc1OC	x	x	28.2µM*	-6.0%	x	x
CCCOc1ccc(Nc2nc(SC)ncc2C(=O)OCC)cc1	u	6.4%[46.1 µM]	1.5%	-3.9%	-7.0%	-8.0%
C#CCN(Cc1ccc(OCCC)cc1)S(=O)(=O)c1ccc(Br)cc1F	-25.2%[46.1 µM]	x	x	x	x	x
CN1CCCCC1c1cccnc1 (stereo unspecified)	x	x	x	-9.1%	-9.3%	-15.1%
Nc1nc(N)c2cc(CNc3ccc(Cl)c(Cl)c3)ccc2n1	x	x	x	35.5µM*	5.62µM*	u
COc1ccccc1C1CN(Cc2c(C)nn(C)c2Cl)Cc2ccccc2O1 (stereo unspecified)	x	x	x	-8.9%	1.8%	-9.2%
CN(CCO)c1cc(N2CCC3(CC2)OCCO3)c2nonc2c1[N+](=O)[O-]	15.9%	u	28.2µM*	-12.5%	-0.7%	-1.5%
SMILES	Lassa entry inh	MARV entry inh	Sm TGR inh	FMDV inh	Vaccinia Venus	Vaccinia mCherry
CCN(c1ccc(C)cc1C)S(=O)(=O)c1nnc(NC(=O)c2ccccc2OC)s1	11.4%[46.1 µM]	x	0.8%	u	-10.9%	-6.0%
CCN(CC)S(=O)(=O)c1ccc2oc(SCC(=O)NC3CC3)nc2c1	-2.4%	4.5%	-15.2%	-14.4%	u	17.8µM*
Cc1ccccc1/C=N/N1C(=O)CSC1=S	x	x	10µM*	-19.9%	x	x
O=C(C1CCN(S(=O)(=O)Cc2ccccc2)CC1)N1CCN(c2ccc(F)cc2)CC1	-30.2%[46.1 µM]	-20.0%[46.1 µM]	-7.2%	-20.9%	-18.6%	-20.1%
CCOC(=O)CSc1nnc(-c2ccco2)n1-c1ccccc1	-0.6%	-3.8%	22.4µM*	-17.3%	-8.6%	i
Oc1ccc(Cl)cc1C1C=C(c2ccc3c(c2)OCO3)NC(c2ccc(Cl)cc2)N1 (stereo unspecified)	x	x	x	x	-14.2%	-25.2%
COc1ccccc1N1CCN(c2ncnc3c2cnn3-c2cc(Cl)ccc2C)CC1	-8.1%[46.1 µM]	x	14.7%	11.2µM*	10µM*	10µM*
Cc1nc2cc(-c3cccc(F)c3)nn2c(C)c1CCC(=O)NCCc1ccccc1	-1.2%[46.1 µM]	-3.7%[46.1 µM]	22.4µM*	-26.7%	-19.6%	-15.2%
COc1ccccc1CN1CCOc2ccc(CN3CCC(Oc4cccnc4)CC3)cc2C1	x	x	x	-10.5%	1.9%	-19.6%
CCCCC(=O)NC(c1ccc(Cl)cc1Cl)c1ccc2cccnc2c1O (stereo unspecified)	7.08µM*	u	1.9%	10.3%	u	u
COc1ccc(S(=O)(=O)Cc2ccc(C(=O)NCc3ccco3)o2)cc1	x	x	39.8µM*	-24.1%	4.9%	-1.8%
CCOC(=O)C1=C(O)/C(=C\c2ccc(CNC(=O)C(=O)Nc3ccc(C)c(C)c3)o2)N=C1C	x	x	39.8µM*	x	x	x
N#Cc1c(N)oc(-c2ccco2)c1-c1ccco1	-8.5%	u	35.5µM*	0.0%	-6.1%	x
NC(=O)CSc1nnc(-c2ccc(S(=O)(=O)N3CCCC3)cc2)o1	-8.1%	-2.0%	-10.0%	x	3.16µM*	u
CCOc1ccccc1CNC(=O)c1ccc(CS(=O)Cc2cccc(Cl)c2)o1 (stereo unspecified)	-1.0%[46.1 µM]	x	u	4.3%	-8.4%	-15.6%
CC(=O)OC[C@H]1O[C@@H](ON=C2C[C@@H](O)[C@@H](O)[C@@H]3[C@H]4C(=O)N(Cc5ccccc5)C(=O)[C@@H]4CC[C@@H]23)[C@H](OC(C)=O)[C@@H](OC(C)=O)[C@H]1OC(C)=O	u	-9.1%[14.2 µM]	x	x	x	x
COc1cccc(C(=O)c2sc(Nc3ccc(C)cc3C)c(S(=O)(=O)c3ccccc3)c2N)c1	u	u	5.2%	-18.7%	-11.7%	-11.9%
CCc1ccccc1NC(=O)Cn1cc2c(n1)CCC(C)C2 (stereo unspecified)	4.4%[46.1 µM]	5.0%[46.1 µM]	-9.9%	20.2%	-16.1%	-8.0%
CCc1n[n+](CC(=O)c2ccccc2)c(N)s1	7.94µM*	u	1.1%	-51.9%	-12.0%	-11.0%
COc1ccc2[nH]c(=O)c(CN(C(=O)c3cccc(Cl)c3)c3ccccc3C)cc2c1	20.9%[46.1 µM]	-5.1%[46.1 µM]	-6.3%	1.8%	-10.4%	-9.4%
